Assay results as given in ChEMBL document CHEMBL1961873, “Compounds: GSK PKIS; Assays: Nanosyn kinase panel” (2012).

How the values were obtained:
[1] = target: Calcium/calmodulin-dependent protein kinase type II subunit alpha (Homo sapiens) (UniProt Q9UQM7); settings: at 1 µM;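 further: reported value is a mean percent inhibition of CAMK2A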
[2] = target: Calcium/calmodulin-dependent protein kinase type II subunit delta (Homo sapiens) (UniProt Q13557); settings: at 0.1 µM
[3] = target: Calcium/calmodulin-dependent protein kinase type II subunit delta (Homo sapiens) (UniProt Q13557); settings: at 1 µM
[4] = target: T1, Calcium/calmodulin-dependent protein kinase type IV (Homo sapiens) (UniProt Q16566); settings: at 0.1 µM
T1 sequence (whole entry): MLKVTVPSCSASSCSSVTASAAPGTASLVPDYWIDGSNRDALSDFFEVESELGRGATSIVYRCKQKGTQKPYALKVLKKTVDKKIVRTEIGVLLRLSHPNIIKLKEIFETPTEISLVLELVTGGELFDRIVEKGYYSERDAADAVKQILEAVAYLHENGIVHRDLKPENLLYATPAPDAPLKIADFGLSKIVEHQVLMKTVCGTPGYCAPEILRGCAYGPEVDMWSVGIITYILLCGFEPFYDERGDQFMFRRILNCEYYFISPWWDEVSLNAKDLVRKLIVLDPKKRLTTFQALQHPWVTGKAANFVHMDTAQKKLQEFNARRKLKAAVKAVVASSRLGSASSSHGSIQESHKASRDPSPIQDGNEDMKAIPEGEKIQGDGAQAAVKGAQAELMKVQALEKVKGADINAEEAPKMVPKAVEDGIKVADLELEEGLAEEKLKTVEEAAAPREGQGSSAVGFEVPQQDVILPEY

[5] = target: T1, Calcium/calmodulin-dependent protein kinase type IV (Homo sapiens); settings: at 1 µM
[6] = target: T2, Serine/threonine-protein kinase Chk1 (Homo sapiens) (UniProt O14757); settings: at 0.1 µM
T2 sequence (whole entry): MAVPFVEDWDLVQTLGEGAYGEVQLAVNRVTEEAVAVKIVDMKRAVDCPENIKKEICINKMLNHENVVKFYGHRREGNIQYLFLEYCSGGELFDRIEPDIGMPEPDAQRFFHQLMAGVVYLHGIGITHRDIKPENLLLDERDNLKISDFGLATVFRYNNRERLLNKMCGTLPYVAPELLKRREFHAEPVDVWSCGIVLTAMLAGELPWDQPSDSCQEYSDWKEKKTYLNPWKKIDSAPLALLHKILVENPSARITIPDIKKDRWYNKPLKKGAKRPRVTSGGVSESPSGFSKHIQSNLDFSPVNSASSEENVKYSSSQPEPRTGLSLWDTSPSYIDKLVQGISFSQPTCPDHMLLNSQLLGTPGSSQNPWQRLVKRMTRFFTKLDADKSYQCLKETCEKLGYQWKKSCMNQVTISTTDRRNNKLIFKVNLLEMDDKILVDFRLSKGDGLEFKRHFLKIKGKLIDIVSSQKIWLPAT

[7] = target: T2, Serine/threonine-protein kinase Chk1 (Homo sapiens); settings: at 1 µM
[8] = target: Serine/threonine-protein kinase Chk2 (Homo sapiens) (UniProt O96017); settings: at 0.1 µM
Serine/threonine-protein kinase Chk2 (Homo sapiens), sequence (O96017 whole entry): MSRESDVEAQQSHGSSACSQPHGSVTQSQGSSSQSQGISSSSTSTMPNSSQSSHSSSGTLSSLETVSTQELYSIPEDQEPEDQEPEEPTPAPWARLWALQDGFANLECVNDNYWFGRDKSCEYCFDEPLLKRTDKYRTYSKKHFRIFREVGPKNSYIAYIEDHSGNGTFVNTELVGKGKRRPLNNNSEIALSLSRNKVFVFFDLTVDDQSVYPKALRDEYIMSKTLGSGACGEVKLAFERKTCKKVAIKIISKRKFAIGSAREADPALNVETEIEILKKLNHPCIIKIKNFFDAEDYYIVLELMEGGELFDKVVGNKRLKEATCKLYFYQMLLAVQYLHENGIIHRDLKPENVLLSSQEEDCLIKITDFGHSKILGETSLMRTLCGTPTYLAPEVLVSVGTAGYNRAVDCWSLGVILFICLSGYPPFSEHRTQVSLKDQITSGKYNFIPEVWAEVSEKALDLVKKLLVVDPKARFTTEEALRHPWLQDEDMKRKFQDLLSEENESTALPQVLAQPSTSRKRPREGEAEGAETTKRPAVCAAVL

[9] = target: Serine/threonine-protein kinase Chk2 (Homo sapiens) (UniProt O96017); settings: at 1 µM
[10] = target: Death-associated protein kinase 1 (Homo sapiens) (UniProt P53355); settings: at 0.1 µM
Death-associated protein kinase 1 (Homo sapiens), sequence (P53355 whole entry, looked up): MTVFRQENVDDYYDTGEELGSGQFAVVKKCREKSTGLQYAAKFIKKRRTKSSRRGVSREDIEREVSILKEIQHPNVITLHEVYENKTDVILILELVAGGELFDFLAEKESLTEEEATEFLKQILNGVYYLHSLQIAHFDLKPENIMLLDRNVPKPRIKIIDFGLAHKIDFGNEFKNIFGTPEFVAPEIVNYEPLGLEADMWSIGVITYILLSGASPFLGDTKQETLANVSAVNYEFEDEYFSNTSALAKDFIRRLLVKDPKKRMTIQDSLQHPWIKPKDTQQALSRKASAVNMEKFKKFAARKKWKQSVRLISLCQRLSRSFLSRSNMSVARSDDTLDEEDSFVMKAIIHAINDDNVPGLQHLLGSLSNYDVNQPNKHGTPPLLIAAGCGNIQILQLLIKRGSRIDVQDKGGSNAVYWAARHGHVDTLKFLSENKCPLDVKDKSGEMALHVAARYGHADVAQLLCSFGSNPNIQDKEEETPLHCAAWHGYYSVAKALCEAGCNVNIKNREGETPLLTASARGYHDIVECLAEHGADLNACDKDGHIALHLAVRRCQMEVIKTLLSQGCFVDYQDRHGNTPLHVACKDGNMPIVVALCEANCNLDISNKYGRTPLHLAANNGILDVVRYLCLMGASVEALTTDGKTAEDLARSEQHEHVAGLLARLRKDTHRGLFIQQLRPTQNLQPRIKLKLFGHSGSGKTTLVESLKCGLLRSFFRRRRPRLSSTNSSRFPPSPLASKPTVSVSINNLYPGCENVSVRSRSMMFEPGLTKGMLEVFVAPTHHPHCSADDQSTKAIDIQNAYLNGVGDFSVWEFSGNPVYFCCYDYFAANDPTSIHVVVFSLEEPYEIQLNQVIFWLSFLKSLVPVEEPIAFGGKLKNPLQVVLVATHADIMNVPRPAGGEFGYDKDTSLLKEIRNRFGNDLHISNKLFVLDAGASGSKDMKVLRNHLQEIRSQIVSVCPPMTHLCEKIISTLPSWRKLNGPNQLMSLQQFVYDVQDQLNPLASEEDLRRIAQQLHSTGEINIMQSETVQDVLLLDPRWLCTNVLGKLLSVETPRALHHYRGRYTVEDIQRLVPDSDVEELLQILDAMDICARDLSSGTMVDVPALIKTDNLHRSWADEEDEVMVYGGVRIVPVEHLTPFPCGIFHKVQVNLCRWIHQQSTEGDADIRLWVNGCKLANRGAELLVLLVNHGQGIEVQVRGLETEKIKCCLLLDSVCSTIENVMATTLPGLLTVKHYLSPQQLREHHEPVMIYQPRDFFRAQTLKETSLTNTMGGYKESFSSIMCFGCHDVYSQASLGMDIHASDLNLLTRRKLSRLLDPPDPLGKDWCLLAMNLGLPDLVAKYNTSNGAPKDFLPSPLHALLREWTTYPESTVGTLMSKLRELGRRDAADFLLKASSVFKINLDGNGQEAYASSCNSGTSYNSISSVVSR

[11] = target: Death-associated protein kinase 1 (Homo sapiens) (UniProt P53355); settings: at 1 µM
[12] = target: T3, Serine/threonine-protein kinase DCLK2 (Homo sapiens) (UniProt Q8N568); settings: at 0.1 µM
T3 sequence (whole entry): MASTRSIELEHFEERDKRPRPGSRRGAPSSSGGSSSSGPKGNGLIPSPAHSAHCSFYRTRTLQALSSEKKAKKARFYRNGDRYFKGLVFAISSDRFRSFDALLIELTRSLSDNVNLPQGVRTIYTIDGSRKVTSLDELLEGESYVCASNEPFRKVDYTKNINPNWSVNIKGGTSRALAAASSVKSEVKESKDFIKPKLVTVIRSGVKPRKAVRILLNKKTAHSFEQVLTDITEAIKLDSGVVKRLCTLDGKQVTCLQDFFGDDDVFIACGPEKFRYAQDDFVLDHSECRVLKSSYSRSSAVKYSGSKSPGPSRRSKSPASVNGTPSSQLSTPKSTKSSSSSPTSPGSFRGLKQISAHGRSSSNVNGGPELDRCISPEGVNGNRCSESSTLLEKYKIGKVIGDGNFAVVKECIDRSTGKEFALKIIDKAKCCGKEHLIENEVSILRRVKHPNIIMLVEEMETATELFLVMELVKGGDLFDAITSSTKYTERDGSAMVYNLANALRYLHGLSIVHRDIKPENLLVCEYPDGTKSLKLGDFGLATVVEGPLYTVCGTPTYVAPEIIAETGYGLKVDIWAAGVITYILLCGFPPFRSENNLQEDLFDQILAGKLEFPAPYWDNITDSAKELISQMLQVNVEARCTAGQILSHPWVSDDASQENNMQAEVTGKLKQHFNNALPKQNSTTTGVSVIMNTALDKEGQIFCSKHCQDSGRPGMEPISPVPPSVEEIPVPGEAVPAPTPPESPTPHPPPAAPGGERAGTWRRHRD

[13] = target: T3, Serine/threonine-protein kinase DCLK2 (Homo sapiens); settings: at 1 µM
[14] = target: MAP kinase-activated protein kinase 2 (Homo sapiens) (UniProt P49137); settings: at 0.1 µM
MAP kinase-activated protein kinase 2 (Homo sapiens), sequence (P49137 whole entry, looked up): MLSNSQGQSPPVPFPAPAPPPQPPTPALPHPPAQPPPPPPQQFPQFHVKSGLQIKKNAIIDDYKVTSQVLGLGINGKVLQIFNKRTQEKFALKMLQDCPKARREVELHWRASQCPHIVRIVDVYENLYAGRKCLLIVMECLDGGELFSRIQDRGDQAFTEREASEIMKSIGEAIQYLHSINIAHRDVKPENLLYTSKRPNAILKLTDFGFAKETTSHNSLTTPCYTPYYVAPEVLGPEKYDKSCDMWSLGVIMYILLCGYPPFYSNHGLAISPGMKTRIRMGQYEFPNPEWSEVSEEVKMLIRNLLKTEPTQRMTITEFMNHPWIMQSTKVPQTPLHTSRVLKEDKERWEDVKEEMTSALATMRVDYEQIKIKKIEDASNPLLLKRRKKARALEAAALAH

[15] = target: MAP kinase-activated protein kinase 2 (Homo sapiens) (UniProt P49137); settings: at 1 µM
[16] = target: MAP kinase-activated protein kinase 3 (Homo sapiens) (UniProt Q16644); settings: at 0.1 µM
[17] = target: MAP kinase-activated protein kinase 3 (Homo sapiens) (UniProt Q16644); settings: at 1 µM
[18] = target: Serine/threonine-protein kinase MARK1 (Homo sapiens) (UniProt Q9P0L2); settings: at 0.1 µM
Serine/threonine-protein kinase MARK1 (Homo sapiens), sequence (Q9P0L2 whole entry, looked up): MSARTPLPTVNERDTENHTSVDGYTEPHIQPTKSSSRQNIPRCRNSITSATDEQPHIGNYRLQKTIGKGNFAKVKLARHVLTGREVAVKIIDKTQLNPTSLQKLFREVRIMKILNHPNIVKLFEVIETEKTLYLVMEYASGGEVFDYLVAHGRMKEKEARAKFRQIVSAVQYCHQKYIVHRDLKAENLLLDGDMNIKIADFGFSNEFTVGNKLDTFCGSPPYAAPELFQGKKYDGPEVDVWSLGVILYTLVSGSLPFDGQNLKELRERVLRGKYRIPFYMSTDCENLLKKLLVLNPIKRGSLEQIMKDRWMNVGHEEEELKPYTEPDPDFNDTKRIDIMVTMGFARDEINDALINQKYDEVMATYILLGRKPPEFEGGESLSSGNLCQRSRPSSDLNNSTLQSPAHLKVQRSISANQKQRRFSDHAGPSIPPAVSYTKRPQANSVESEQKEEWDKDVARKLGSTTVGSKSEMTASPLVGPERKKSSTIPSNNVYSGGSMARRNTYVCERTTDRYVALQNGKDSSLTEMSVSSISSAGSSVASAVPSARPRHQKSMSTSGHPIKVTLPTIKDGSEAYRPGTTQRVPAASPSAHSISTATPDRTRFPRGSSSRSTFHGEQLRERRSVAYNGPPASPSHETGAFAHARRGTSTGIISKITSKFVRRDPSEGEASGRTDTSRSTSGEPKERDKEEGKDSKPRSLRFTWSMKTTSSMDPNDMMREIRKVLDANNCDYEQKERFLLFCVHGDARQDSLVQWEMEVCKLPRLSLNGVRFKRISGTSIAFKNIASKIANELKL

[19] = target: Serine/threonine-protein kinase MARK1 (Homo sapiens) (UniProt Q9P0L2); settings: at 1 µM
[20] = target: MAP/microtubule affinity-regulating kinase 3 (Homo sapiens) (UniProt P27448); settings: at 0.1 µM;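 further: mean percent inhibition of MARK3 kinase activity, measured within the GSK PKIS screening panel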
MAP/microtubule affinity-regulating kinase 3 (Homo sapiens), sequence (P27448 whole entry, looked up): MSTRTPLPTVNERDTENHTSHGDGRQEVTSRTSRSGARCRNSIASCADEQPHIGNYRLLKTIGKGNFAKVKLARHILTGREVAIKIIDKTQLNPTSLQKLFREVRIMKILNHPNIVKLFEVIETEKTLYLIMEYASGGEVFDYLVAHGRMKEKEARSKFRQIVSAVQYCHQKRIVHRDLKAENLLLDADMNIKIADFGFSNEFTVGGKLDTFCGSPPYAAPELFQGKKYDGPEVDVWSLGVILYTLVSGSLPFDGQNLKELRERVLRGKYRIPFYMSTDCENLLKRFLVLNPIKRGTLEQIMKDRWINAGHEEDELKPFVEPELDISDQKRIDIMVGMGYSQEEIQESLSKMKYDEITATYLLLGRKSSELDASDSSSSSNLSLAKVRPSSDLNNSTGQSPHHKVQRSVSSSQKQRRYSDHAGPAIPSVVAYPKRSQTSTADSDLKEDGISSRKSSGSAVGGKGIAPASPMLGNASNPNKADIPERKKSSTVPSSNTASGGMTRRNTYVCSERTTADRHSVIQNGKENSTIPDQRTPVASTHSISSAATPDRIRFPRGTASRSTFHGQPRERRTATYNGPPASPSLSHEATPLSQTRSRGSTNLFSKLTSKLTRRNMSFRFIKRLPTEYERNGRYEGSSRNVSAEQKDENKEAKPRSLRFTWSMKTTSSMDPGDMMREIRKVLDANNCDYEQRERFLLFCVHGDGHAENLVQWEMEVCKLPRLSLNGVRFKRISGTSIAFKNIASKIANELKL

Calcium/calmodulin-dependent protein kinase type II subunit alpha (Homo sapiens), sequence (Q9UQM7 whole entry): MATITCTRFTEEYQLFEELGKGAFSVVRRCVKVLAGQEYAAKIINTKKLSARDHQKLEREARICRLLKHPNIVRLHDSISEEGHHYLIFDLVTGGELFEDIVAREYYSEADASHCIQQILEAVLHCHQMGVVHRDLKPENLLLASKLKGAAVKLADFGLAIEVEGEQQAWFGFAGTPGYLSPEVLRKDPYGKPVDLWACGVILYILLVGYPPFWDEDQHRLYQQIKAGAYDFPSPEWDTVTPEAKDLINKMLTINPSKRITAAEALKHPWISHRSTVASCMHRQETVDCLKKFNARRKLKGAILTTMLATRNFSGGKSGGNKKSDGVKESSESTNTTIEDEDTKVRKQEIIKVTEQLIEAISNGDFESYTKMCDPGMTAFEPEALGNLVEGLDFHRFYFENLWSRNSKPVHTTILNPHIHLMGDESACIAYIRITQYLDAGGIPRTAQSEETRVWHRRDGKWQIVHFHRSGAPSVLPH
Calcium/calmodulin-dependent protein kinase type II subunit delta (Homo sapiens), sequence (Q13557 whole entry): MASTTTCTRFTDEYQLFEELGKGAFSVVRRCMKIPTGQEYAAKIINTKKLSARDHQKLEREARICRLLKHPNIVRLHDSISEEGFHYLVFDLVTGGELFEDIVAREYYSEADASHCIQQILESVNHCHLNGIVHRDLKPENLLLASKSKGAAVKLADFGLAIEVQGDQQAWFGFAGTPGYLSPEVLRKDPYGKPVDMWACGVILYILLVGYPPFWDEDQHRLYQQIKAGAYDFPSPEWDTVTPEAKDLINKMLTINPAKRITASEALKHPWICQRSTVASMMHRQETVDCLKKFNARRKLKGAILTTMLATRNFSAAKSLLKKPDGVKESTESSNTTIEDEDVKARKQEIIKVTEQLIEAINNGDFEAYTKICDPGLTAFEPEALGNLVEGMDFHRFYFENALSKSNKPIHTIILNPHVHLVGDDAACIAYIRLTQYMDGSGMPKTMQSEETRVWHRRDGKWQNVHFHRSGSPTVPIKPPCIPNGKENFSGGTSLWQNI

SMILES | inhibition [1] | inhibition [2] | inhibition [3] | inhibition [4] | inhibition [5] | inhibition [6] | inhibition [7] | inhibition [8] | inhibition [9] | inhibition [10] | inhibition [11] | inhibition [12] | inhibition [13] | inhibition [14] | inhibition [15] | inhibition [16] | inhibition [17] | inhibition [18] | inhibition [19] | inhibition [20]
NS(=O)(=O)c1ccc(-c2cc3ccncc3cc2OCc2ccccc2)cc1 | 2.94% | 2.4% | 4.59% | -1.16% | 2.15% | 0.26% | 0.12% | 2.85% | 4.7% | 1.1% | 1.02% | 0.91% | 3.41% | 1.47% | 1.1% | 5.12% | 6.72% | 0.77% | 3.63% | -0.26%
COC(=O)c1cncc(/C=C/c2c(C)cc(O)cc2C)c1 | 3.06% | 1.37% | 3% | -2.74% | -4.13% | 3.13% | 3.49% | 2.38% | 4.27% | 4.88% | 5.55% | 1.84% | 1.18% | 1.83% | 2.28% | 2.97% | 3.34% | 2.55% | 2.79% | 2.68%
COc1cc2ncnc(Nc3ccc4c(cnn4Cc4ccccc4)c3)c2cc1OC | 0.24% | 1.57% | 4.24% | -0.17% | 0.05% | 8.66% | 14.1% | 10.7% | 35.9% | 9.32% | 8.23% | -1.15% | 0.67% | 2.78% | 4.35% | 6.95% | 9.14% | 1.12% | 3.17% | 0.1%
O=C1Nc2ccccc2/C1=C/Nc1ccc2[nH]c(=O)[nH]c2c1 | 6.6% | 4.2% | 14.1% | -1.23% | -1.4% | 0.84% | 15.7% | 5.95% | 23.3% | 1.92% | 2.63% | 0.75% | -0.33% | 2.44% | 2.97% | 6.76% | 8.08% | 6.25% | 32.5% | 2.47%
Cc1ccc(Nc2ccnc(Nc3cccc(C(N)=O)c3)n2)cc1O | 3.19% | 2.94% | 5.54% | -0.64% | -0.14% | 1% | 2.08% | 2.56% | 12.8% | 1.62% | 0.43% | -4.04% | 0.3% | 1.02% | 0.74% | 3.05% | 7.65% | 2.3% | 6.45% | 4.15%
Oc1cccc(-c2nc(-c3ccccc3)[nH]c2-c2ccncc2)c1 | 3.17% | 3.67% | 3.45% | 2.26% | 0.29% | 7.47% | 6.28% | 0.91% | 1.68% | 5.76% | 6.12% | 2.33% | 0.39% | 1.62% | 1.79% | 11.7% | 25.4% | 1.58% | 4.27% | 3.78%
Cc1cc(Cl)cc2c1NC(=O)C2=NNc1ccc(S(N)(=O)=O)cc1 | 0.96% | 2.57% | -0.12% | -0.56% | -3.46% | 2.43% | 2.86% | 1.38% | 2.55% | 2.88% | 3.49% | 1.05% | 6.07% | 1.56% | 1.44% | 0.78% | 2.25% | 2.46% | 4.87% | 3.64%
CCn1c(-c2nonc2N)nc2ccc(F)cc21 | 3.68% | 3.98% | 3.55% | -2.59% | -2.75% | 3.58% | 8.57% | 3.29% | 4.58% | 8.42% | 10.7% | 0.68% | 0.5% | 2.81% | 3.62% | 4.6% | 5.57% | 14.8% | 6.7% | 2.41%
Cc1ccc2c(-c3ccnc(Nc4cccc(C(F)(F)F)c4)n3)c(-c3ccccc3)nn2n1 | 1.98% | 2.93% | 5.15% | 1.16% | 3.52% | -6.21% | -9.83% | -3.6% | -3.73% | -4.51% | -5.56% | 0.64% | 2.53% | -1.16% | -0.78% | 15.6% | 27.2% | 1.58% | 4.76% | -0.41%
N#Cc1cccc(Nc2nccc(-c3cnn4ncccc34)n2)c1 | 35.4% | 17.8% | 63.4% | -1.28% | -0.33% | 3% | 3.73% | 3.25% | 10.6% | 3.73% | 3.93% | 2.04% | 0.56% | 2.34% | 1.6% | 2.17% | 5% | 6.5% | 15.2% | 2.34%
Cc1cc(-c2ccccn2)cc(C)c1/C=C/c1cncc(-c2nn[nH]n2)c1 | 1.59% | 2.75% | 5% | -1.17% | -1.4% | 4.62% | 4.81% | 2.62% | 4.43% | 6.16% | 4.15% | -0.19% | 1.55% | 2.23% | 2.74% | 4.19% | 6.94% | 1.24% | 4.82% | 2.15%
Cc1ccc(NC(=O)CC2CC2)cc1-c1ccc(C(=O)NCC2CC2)cc1 | 2.95% | 2.84% | 3.34% | -0.3% | -0.84% | 7.49% | 10.9% | 6.96% | 7.62% | 11.5% | 12.4% | 1.13% | 0.51% | 4.17% | 4.27% | 18.4% | 33.5% | 2.05% | 2.04% | 2.42%
